rCAG RNA binder: molecules binding r(CAG) RNA repeats. hit rate 1.3% among 370,000. inhibition, % at 3 µM. r(CAG) RNA repeat, TO-PRO-1 dye displacement fluorescence;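 active = inhibition above the plate cutoff, the mean of all test compounds on that plate plus 3 SD, cut at about 35% in these data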;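 also: 0% = DMSO alone and 100% = 100 µM mitoxantrone as full dye displacement; higher means more dye released from RNA so lower well fluorescence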
PRMT1 inh: PRMT1 (human) inhibition, primary screen. Q99873. recombinant PRMT1, activity-based probe fluorescence polarization. inhibition, % at 2.79 µM. hit rate 1.3% among 370,000. AID 652257;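 active = inhibition above about 21% made by adding two undisclosed values, limit read from the data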
Rtt109 HAT inh: inhibitors of Candida albicans Rtt109/Vps75 histone acetyltransferase | Q5AAJ8 | purified Rtt109/Vps75, ThioGlo CoA-SH fluorescence, 4 h | inhibition, % at 34.9 µM | hit rate 0.16% among 330,000 | AID 540336;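 active = inhibition of at least 50% in every replicate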
LANA-H2A inh: blocks KSHV LANA binding to histone H2A/H2B | AID 2629 | Q9QR71 | inhibition, % (test concentration not listed) | hit rate 0.6% among 320,000 | cell-free LANA-H2A/H2B peptide, fluorescence polarization; in the data active = inhibition mostly above about 10%, no sharp cut-off; inactive = mostly below about 6.7%
ABHD5 PLIN5 PPI: blocks binding of human ABHD5 to perilipin-5; Split G. princeps luciferase complementation, luminescence, 4 h; inhibition, % at 4 µM; hit rate 0.78% among 360,000;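 active = inhibition above the mean inhibition across every tested compound plus 3 SD, cut at about 22% in these data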;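 also: 0% = DMSO only wells and the 100% control is not disclosed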
ALR inh: inhibitors of human sulfhydryl oxidase ALR; purified ALR, DTT oxidation, H2O2 HRP-luminol luminescence; inhibition, % (no concentration beside the values); hit rate 3.8% among 290,000; AID 485317;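 active = mean replicate inhibition above about 79%, with every replicate also reaching it, limit read from the data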
An asterisk follows results filed as active; u = inconclusive; x = no result shown; ! = not confirmed by another sample. The list is not random: actives were taken first. Their share in the collection is about 5.9%.

SMILES	rCAG RNA binder	PRMT1 inh	Rtt109 HAT inh	LANA-H2A inh	ABHD5 PLIN5 PPI	ALR inh
CC1(C)C(c2cccs2)=[N+]([O-])C2(CCCCC/C2=N\O)N1O (stereo not given)	2	-3	-13	13*	-3	11
Cc1cc2oc(=O)sc2cc1NS(=O)(=O)c1cccc2cccnc12	13	54*	16	3	-11	3
CS(=O)(=O)N[C@@H]1C[C@@H]2O[C@@H](CO)CC[C@@H]2O[C@@H]1CCc1ccc(/C=C/c2ccccc2)cc1	8	-3	x	x	x	x
CCOC(=O)[C@]12CCCCC/C=C\1N(Cc1ccc(OC)cc1)C(=O)[C@H]2CC(=O)NCc1ccccc1	4	1	x	x	x	x
Cc1c(C(=O)c2ccc(N(C)C)cc2)c2ccccn2c1CCC#N	4	0	2	-3	11	98*
CCCc1cc(C(N)=O)c(NC(=O)c2ccoc2C)s1	10	2	0	6	-8	98*
O=C(NCC(c1ccco1)N1CCN(c2ccc(F)cc2)CC1)c1ccco1 (stereo not given)	-4	6	1	0	0	55
O=C(CSc1nc2ccccc2o1)Nc1nc2ccc(Br)cc2s1	4	0	12	2	-3	98*
Oc1ccc(/C=N/Nc2cc(N3CCOCC3)nc(N3CCOCC3)n2)cc1	1	2	33	-2	-3	100*
O=C(O)C1=CC[C@@H](c2ccc(Cl)cc2)N(S(=O)(=O)c2ccc(Cl)cc2)[C@H]1c1cccc(Cl)c1	14	1	0	-1	10	5
CCCCn1c(N)c(N(CC)C(=O)CN2C(=O)NC(C)(c3ccccc3)C2=O)c(=O)[nH]c1=O (stereo not given)	0	2	-5	3	1	x
COc1ccc(C(=O)C(CCC(CNC(C)(C)C)C(=O)c2ccc(OC)cc2)CNC(C)(C)C)cc1 (stereo not given)	9	2	62*	4	41*	u
Cc1ccccc1Cn1cc(COC(=O)N2CCOCC2)nn1	3	-3	x	x	x	x
O=C(COC(=O)c1ccc(S(=O)(=O)NCc2ccco2)cc1)Nc1ccccc1	5	-3	-5	x	-5	x
COc1ccccc1NC(=S)NNC(=O)c1ccc(O)cc1	-1	2	-12	2	-1	99*
CCCCCCOc1ccc(N2C(=O)CC(SCCN)C2=O)cc1 (stereo not given)	-5	19	1	0	2	-4
COC(=O)C1=C(C)NC(=O)/C1=C\N(C)C	-5	25*	0	0	0	0
O=C(/C=C/c1ccc(F)cc1)OCC(=O)c1ccc[nH]1	1	0	0	86*	7	-2
COc1cc(NC(=O)COc2c(C)cc(C)cc2[N+](=O)[O-])c(OC)cc1Cl	0	-1	52*	1	0	-7
CCCCCCCCN1C(=O)[C@@H](CC(=O)N2CCOCC2)C[C@@]2(C(=O)OC)C1=C[C@H](COCc1ccccc1)O[C@@H]2C	5	-1	x	x	x	x
CCC(C)N(C(=O)COC(=O)/C=C/c1ccc(O)c(OC)c1)C1CCS(=O)(=O)C1 (stereo not given)	2	-1	x	2	0	94*
CC(C)Nc1ncnc2c1ncn2[C@H]1CN(CCN2CCOCC2)C[C@@H](CO)O1	1	-3	x	x	3	x
Cc1ccc(-n2c(-c3ccc(Cl)cc3)n[nH]c2=S)c(C)c1	13	18	8	2	-5	87*
CCC(Sc1nc(C)cc(C)n1)C(=O)NC1=NN=C(c2ccc(C)cc2)CS1 (stereo not given)	3	49*	0	-4	-14	64
Cc1nc(Cl)cc(N/N=C/c2ccc(O)cc2)n1	-2	2	0	-1	11	99*
SMILES	rCAG RNA binder	PRMT1 inh	Rtt109 HAT inh	LANA-H2A inh	ABHD5 PLIN5 PPI	ALR inh
COc1ccc(NC(=O)CSc2nc3c(c(=O)n2-c2ccccc2OC)SCC3)cc1	6	-3	-5	2	9	64
CCOC1=C/C(=C/c2c(N)n3oc(C)cc3nc2=O)C=CC1=O	x	x	x	-5	x	91*
CCOC(=O)C1=C[C@]2(CC)CCCN3CCc4c(n1c1ccccc41)[C@@H]32	1	-3	-3	19*!	1	x
COc1ccc(NC2CCCN(C(=O)CCCn3cncn3)C2)cc1 (stereo not given)	-3	6	-4	-1	-12	99*
CC(OC(=O)c1ccc(S(=O)(=O)NCc2ccco2)cc1)C(=O)Nc1ccccc1 (stereo not given)	2	2	1	14*	7	-10
c1ccc(N2CCN(c3ncccn3)CC2)cc1	-5	2	19	-6	5	98*
C#CCOCCOCCOCCNc1nc(N2CCN(C(=O)[C@H](CCCCN)n3cc([C@@H](N)CC(C)C)nn3)CC2)nc(N2CCN(C(=O)[C@H](Cc3cc4ccccc4[nH]3)n3cc([C@@H](N)Cc4ccc(O)cc4)nn3)CC2)n1	x	x	u	2	25*	x
O=C1CCCC2=C1C(c1ccco1)Nc1ccc3ccccc3c12 (stereo not given)	34	44*	-9	-4	19	-1
Cc1cccc(NC(=O)CSc2cn[nH]n2)c1	1	-1	-3	0	-2	-10
CC(=O)c1ccc(NC(=O)CSc2nc(=O)n(CCN3CCOCC3)c3c2CCC3)cc1	-5	-3	1	-2	8	98*
COCc1cc(N2CCNC[C@H]2C)ccc1N1CCN(Cc2ccccc2)[C@H](C)C1	6	-1	x	x	x	x
Cc1cc2c(cc1C)NC(c1cccnc1)C1=C(CC(C)(C)CC1=O)N2 (stereo not given)	0	-1	-4	3	3	94*
CC(C)c1nc(SCC(=O)N2CCCCC2)c2c(=O)n(C)c(=O)n(C)c2n1	2	3	x	x	-1	x
COc1cccc(NC(=O)CNCc2ccccc2)c1	3	0	9	2	1	4
COc1ncnc2c1ncn2CCCNC1CCN(Cc2ccccc2)CC1	-1	-4	x	x	-11	x
COc1cc(/C=C/CN2CCC(CO)(CC3CCCCO3)CC2)ccc1O (stereo not given)	-3	1	-2	3	-2	92*
NC(=S)N/N=C/c1ccc(-c2ccc(Cl)c(Cl)c2)o1	34	8	6	1	-15	72
Cc1sc2ncnc(N(C)C3CCCCC3)c2c1C	-3	0	0	-5	0	22
Cn1c(=O)c2cc(S(=O)(=O)NCCC(=O)NCCc3ccc(Cl)cc3)ccc2n(C)c1=O	1	-5	1	7	9	98*
CC/C(=N\O)c1ccc(O)c(OC)c1	-2	-3	-2	5	-5	99*
CC(=O)c1ccc2c(c1)CC1(C2)Cc2cc3c(cc2C1)C(=O)CC3 (stereo not given)	2	-3	8	x	-3	x
O=[N+]([O-])c1ccc(N2CCN(c3ccc([N+](=O)[O-])cc3CO)CC2)c(CO)c1	5	1	1	-2	3	-8
Cc1ccc(/C=C2/SC(=S)N(CCCC(=O)Nc3cc([N+](=O)[O-])ccc3O)C2=O)cc1	1	1	-10	9	2	0
CC1=Nc2cccc3cccc(c23)N1C	0	0	-5	3	-4	99*

From PubChem BioAssay
